Source: PubChem BioAssay (NCATS)
Records with an inconclusive call do not appear. The source made the active and inactive calls. Unless noted, the call rests on the fitted dose curve; in most records, active means well fitted curve in the direction sought with a large enough effect; inconclusive means small, poorly fitted or top-dose-only effect, or another doubt; inactive means no such curve, though single readings can be large; an effect the other way counts as inactive or inconclusive. Bridge positions count the residues as written; N and C are the ends. Square brackets hold non-standard residues; d marks the D form. Peptide text beside a SMILES is read from it. * marks the point of attachment. Ileψ(thiazoline)Cys = CC[C@H](C)[C@H](N)C1=N[C@H](C(=O)*)CS1; d(aIle) = CC[C@H](C)[C@@H](N)C(=O)O; dOrn = NCCC[C@@H](N)C(=O)O

Experiment: S16 Schwann cell PMP22 intronic element firefly luciferase assay (AID 624032); further: nearly all actives have a fitted effect of over 30% in size; further: potency means the concentration at half of the fitted maximal effect;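 on activity change, negative = inhibition: plate controls were DMSO for no effect and PTC124 positive control mean for full effect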
Conditions: S16 rat Schwann cells, PMP22 element FLuc, 24 h; series mostly up to 25.7 µM; activity change, negative = inhibition: at the top concentration
In short: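 Rat S16 Schwann cells stably carrying firefly luciferase driven by a PMP22 intronic element, in 10% FBS, treated 24 h at 37 C. ONE-Glo luminescence normalized to PTC124 control and DMSO (0%); curves classed by r2, magnitude and activity.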

Row | SMILES | activity change, negative = inhibition | Potency
1 | C[C@@H]1C[C@H]2[C@@H]3C[C@H](F)C4=CC(=O)C=C[C@@]4(C)[C@]3(F)[C@H](O)C[C@]2(C)[C@@]1(O)C(=O)CO | -3.98% (inactive) | 
2 | CCCCC[C@H](O)/C=C\[C@@H]1[C@H](O)CC(=O)[C@@H]1CCCCCCC(=O)O | -0.408% (inactive) | 
3 | CCc1c(C)[nH]c2c1C(=O)[C@H](CN1CCOCC1)CC2 | 6.88% (inactive) | 
4 | CCC(=O)OCC(=O)[C@@]1(OC(=O)CC)[C@H](C)C[C@@H]2[C@@H]3[C@H]([C@@H](O)C[C@@]21C)[C@]1(C)C=CC(=O)C=C1C[C@@H]3Cl | 24% (inactive) | 
5 | CS(=O)(=O)c1ccc([C@H](O)[C@H](CF)NC(=O)C(Cl)Cl)cc1 | 0.486% (inactive) | 
6 | O=C(N/N=C\c1ccc([N+](=O)[O-])o1)c1ccc(O)cc1 |  | 3.46 µM (active)
7 | CCOC(=O)O[C@@H](C)OC(=O)[C@@H]1N2C(=O)[C@@H](NC(=O)[C@@H](N)c3ccccc3)[C@H]2SC1(C)C | -6.74% (inactive) | 
8 | Cc1cccc(CN2CCN([C@@H](c3ccccc3)c3ccc(Cl)cc3)CC2)c1 | -29.8% (inactive) | 
9 | Cc1ccsc1/C=C\C1=NCCCN1C | -11% (inactive) | 
10 | O=C(O)COCCN1CCN([C@@H](c2ccccc2)c2ccc(Cl)cc2)CC1 | -25.1% (inactive) | 
11 | C#C[C@]1(O)CC[C@@H]2[C@H]3CCC4=CCCC[C@@H]4[C@@H]3CC[C@@]21C |  | 5.49 µM (active)
12 | CC1(C)[C@@H](OC(=O)CCC(=O)O)CC[C@@]2(C)[C@H]1CC[C@@]1(C)[C@H]2C(=O)C=C2[C@H]3C[C@](C)(C(=O)O)CC[C@]3(C)CC[C@@]21C | 0.0899% (inactive) | 
13 | C[C@H](CCC(=O)O)[C@H]1CC[C@@H]2[C@@H]3[C@@H](O)C[C@H]4C[C@@H](O)CC[C@@]4(C)[C@H]3CC[C@@]21C | -18.3% (inactive) | 
14 | CN1CCO[C@H](c2ccccc2)c2ccccc2C1 | 1.42% (inactive) | 

Experiment: S16 Schwann cell PMP22 intronic element beta-lactamase assay (AID 624044; calls by dose curve;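 further: 0% = DMSO and -100% = potassium clavulanate positive control; nearly all actives have a fitted effect of over 15% in size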)
Conditions: S16 rat Schwann cells, PMP22 element beta-lactamase FRET, 24 h; series mostly up to 17.1 µM; ratio activity, negative = inhibition: at the top concentration
In short: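 Beta-lactamase reporter under a PMP22 intronic regulatory element in stable S16 rat Schwann cells; 24 h compound exposure. 460 nm blue signal normalized between DMSO (0%) and potassium clavulanate, with 535 nm FRET tracking viability; curves classed by r2 and response.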

Row | SMILES | ratio activity, negative = inhibition
15 | C[C@@H]1C[C@H]2[C@@H]3C[C@H](F)C4=CC(=O)C=C[C@@]4(C)[C@]3(F)[C@H](O)C[C@]2(C)[C@@]1(O)C(=O)CO | -14.8% (inactive)
16 | C[C@H](O)Cn1cnc2c1c(=O)n(C)c(=O)n2C | 4.66% (inactive)
17 | CC(=C(CCOP(=O)(O)O)SC(=O)c1ccccc1)N(C=O)Cc1cnc(C)nc1N | 3.13% (inactive)
18 | NC[C@@H]1O[C@@H](O[C@H]2[C@H](O)[C@H](O[C@@H]3O[C@H](CO)[C@@H](O)[C@H](N)[C@@H]3O)[C@@H](N)C[C@H]2N)[C@H](N)C[C@@H]1O | -4.9% (inactive)
19 | C=C1c2c(Cl)ccc(O)c2C(O)=C2C(=O)[C@@]3(O)C(O)=C(C(N)=O)C(=O)[C@@H](N(C)C)[C@@H]3[C@@H](O)[C@H]12 | -8.78% (inactive)
20 | CCC(=O)OCC(=O)[C@@]1(OC(=O)CC)[C@H](C)C[C@@H]2[C@@H]3[C@H]([C@@H](O)C[C@@]21C)[C@]1(C)C=CC(=O)C=C1C[C@@H]3Cl | -7.55% (inactive)
21 | O=C(N/N=C\c1ccc([N+](=O)[O-])o1)c1ccc(O)cc1 | 1.01% (inactive)
22 | C[C@@H](CNC1CCCCC1)OC(=O)c1ccccc1 | -17.7% (inactive)
23 | CCOC(=O)O[C@@H](C)OC(=O)[C@@H]1N2C(=O)[C@@H](NC(=O)[C@@H](N)c3ccccc3)[C@H]2SC1(C)C | -11.9% (inactive)
24 | Cc1cccc(CN2CCN([C@@H](c3ccccc3)c3ccc(Cl)cc3)CC2)c1 | -17.1% (inactive)
25 | Cc1ccsc1/C=C\C1=NCCCN1C | 3.01% (inactive)
26 | C#C[C@]1(O)CC[C@@H]2[C@H]3CCC4=CCCC[C@@H]4[C@@H]3CC[C@@]21C | -21.3% (inactive)
27 | CC1(C)[C@@H](OC(=O)CCC(=O)O)CC[C@@]2(C)[C@H]1CC[C@@]1(C)[C@H]2C(=O)C=C2[C@H]3C[C@](C)(C(=O)O)CC[C@]3(C)CC[C@@]21C | 0.769% (inactive)
28 | C[C@H](CCC(=O)O)[C@H]1CC[C@@H]2[C@@H]3[C@@H](O)C[C@H]4C[C@@H](O)CC[C@@]4(C)[C@H]3CC[C@@]21C | 7.64% (inactive)
29 | CN1CCO[C@H](c2ccccc2)c2ccccc2C1 | -4.08% (inactive)

Experiment: qHTS profiling for inhibitors of Plasmodium falciparum proliferation (AID 504749);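 further: 0% = DMSO vehicle and full inhibition = artemisinin control; nearly all actives have a fitted effect of over 60% in size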
Conditions: P. falciparum in erythrocytes, SYBR Green DNA, 72 h; at 12.8 µM (top of the series); parasite line A
In short: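 SYBR Green fluorescence (ex 485 nm, em 535 nm) reports parasite DNA after 72 h compound exposure of infected red cells at 0.3% parasitemia, 2.5% hematocrit; signal normalized to 0.29 uM artemisinin and vehicle wells.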

Row | SMILES | activity, negative = inhibition
30 | C[C@@H]1C[C@H]2[C@@H]3C[C@H](F)C4=CC(=O)C=C[C@@]4(C)[C@]3(F)[C@H](O)C[C@]2(C)[C@@]1(O)C(=O)CO | 7.34% (inactive)
31 | C[C@H](O)Cn1cnc2c1c(=O)n(C)c(=O)n2C | 7.57% (inactive)
32 | CCCCC[C@H](O)/C=C\[C@@H]1[C@H](O)CC(=O)[C@@H]1CCCCCCC(=O)O | 8.32% (inactive)
33 | CC(=C(CCOP(=O)(O)O)SC(=O)c1ccccc1)N(C=O)Cc1cnc(C)nc1N | -4.37% (inactive)
34 | NC[C@@H]1O[C@@H](O[C@H]2[C@H](O)[C@H](O[C@@H]3O[C@H](CO)[C@@H](O)[C@H](N)[C@@H]3O)[C@@H](N)C[C@H]2N)[C@H](N)C[C@@H]1O | 9.72% (inactive)
35 | CCc1c(C)[nH]c2c1C(=O)[C@H](CN1CCOCC1)CC2 | 13% (inactive)
36 | CC[C@H](C)[C@H](N)C1=N[C@H](C(=O)N[C@@H](CC(C)C)C(=O)N[C@@H](CCC(=O)O)C(=O)N[C@@H](C(=O)N[C@H]2CCCCNC(=O)[C@@H](CC(N)=O)NC(=O)[C@@H](CC(=O)O)NC(=O)[C@@H](Cc3cnc[nH]3)NC(=O)[C@@H](Cc3ccccc3)NC(=O)[C@@H]([C@@H](C)CC)NC(=O)[C@@H](CCCN)NC2=O)[C@@H](C)CC)CS1 ({Ileψ(thiazoline)Cys}-LE[d(aIle)]K[dOrn][d(aIle)][dF][dH][dD][dN]; lactam 4-C) | 0.552% (inactive)
37 | CCOC(=O)O[C@@H](C)OC(=O)[C@@H]1N2C(=O)[C@@H](NC(=O)[C@@H](N)c3ccccc3)[C@H]2SC1(C)C | 6.23% (inactive)
38 | Cc1ccsc1/C=C\C1=NCCCN1C | 10.5% (inactive)
39 | O=C(O)COCCN1CCN([C@@H](c2ccccc2)c2ccc(Cl)cc2)CC1 | -5.9% (inactive)
40 | C#C[C@]1(O)CC[C@@H]2[C@H]3CCC4=CCCC[C@@H]4[C@@H]3CC[C@@]21C | 11.7% (inactive)
41 | CC1(C)[C@@H](OC(=O)CCC(=O)O)CC[C@@]2(C)[C@H]1CC[C@@]1(C)[C@H]2C(=O)C=C2[C@H]3C[C@](C)(C(=O)O)CC[C@]3(C)CC[C@@]21C | -5.96% (inactive)
42 | CN1CCO[C@H](c2ccccc2)c2ccccc2C1 | -5.98% (inactive)
